Inconclusive results are not listed. Active and inactive are the calls of the source. Calls follow the shape of the dose curve; as a rule, active = well fitted inhibition curve with a large enough effect; inconclusive = small, poorly fitted or top-dose-only effect; inactive = flat fitted curve, though single readings scatter.
Tests used:
[1] = qHTS profiling for inhibitors of Plasmodium falciparum proliferation (AID 504749); also: nearly all actives have a fitted effect of over 60% in size;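 as to activity, negative = inhibition: 0% = DMSO vehicle and full inhibition = artemisinin control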; details: P. falciparum in erythrocytes, SYBR Green DNA, 72 h
In short: (§1)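 P. falciparum-infected erythrocytes (0.3% parasitemia, 2.5% hematocrit) incubated with compound 72 h at 37 C, 5% CO2. Parasite DNA detected by SYBR Green after lysis, overnight at room temperature; normalised to 0.29 uM artemisinin and DMSO.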

3D7 = experiment: as above; details: P. falciparum in erythrocytes, SYBR Green DNA, 72 h; series mostly up to 28.7 µM
In short: as §1

7G8 = experiment: as above; details: P. falciparum in erythrocytes, SYBR Green DNA, 72 h; series mostly up to 28.7 µM
In short: as §1

AA1029 = experiment: as above; details: P. falciparum in erythrocytes, SYBR Green DNA, 72 h; series mostly up to 28.7 µM
In short: as §1

AS120 = experiment: as above; details: P. falciparum in erythrocytes, SYBR Green DNA, 72 h; series mostly up to 28.7 µM
In short: as §1

ATS189 = experiment: as above; details: P. falciparum in erythrocytes, SYBR Green DNA, 72 h; series mostly up to 28.7 µM
In short: as §1

ATS95 = experiment: as above; details: P. falciparum in erythrocytes, SYBR Green DNA, 72 h; series mostly up to 28.7 µM
In short: as §1

C2A = experiment: as above; details: P. falciparum in erythrocytes, SYBR Green DNA, 72 h; series mostly up to 28.7 µM
In short: as §1

CP185 = experiment: as above; details: P. falciparum in erythrocytes, SYBR Green DNA, 72 h; series mostly up to 28.7 µM
In short: as §1

CP191 = experiment: as above; details: P. falciparum in erythrocytes, SYBR Green DNA, 72 h; series mostly up to 28.7 µM
In short: as §1

CP192 = experiment: as above; details: P. falciparum in erythrocytes, SYBR Green DNA, 72 h; series mostly up to 28.7 µM
In short: as §1

CP194 = experiment: as above; details: P. falciparum in erythrocytes, SYBR Green DNA, 72 h; series mostly up to 28.7 µM
In short: as §1

[2] = at 28.7 µM (top of the series), parasite line A
[3] = at 28.7 µM (top of the series), parasite line B
Potency is read from the fitted curve at half-maximal effect.

COc1cc(S(C)=O)ccc1-c1nc2ncccc2[nH]1 (stereo not given)
inactive: activity, negative = inhibition [1, 2] 6.38% | activity, negative = inhibition [1, 3] -9.68% | Potency (3D7) | Potency (7G8) | Potency (AA1029) | Potency (AS120) | Potency (ATS189) | Potency (ATS95) | Potency (C2A) | Potency (CP185) | Potency (CP191) | Potency (CP192) | Potency (CP194)

C[Si](C)(C)O[Si](C)(C)C
inactive: activity, negative = inhibition [1, 2] 4.89% | activity, negative = inhibition [1, 3] 10.8% | Potency (3D7) | Potency (7G8) | Potency (AA1029) | Potency (AS120) | Potency (ATS189) | Potency (ATS95) | Potency (C2A) | Potency (CP185) | Potency (CP191) | Potency (CP192) | Potency (CP194)

COC(=O)c1ccccc1O
inactive: activity, negative = inhibition [1, 2] -0.0049% | activity, negative = inhibition [1, 3] 5.19% | Potency (3D7) | Potency (AA1029) | Potency (AS120) | Potency (ATS189) | Potency (ATS95) | Potency (C2A) | Potency (CP185) | Potency (CP191) | Potency (CP192) | Potency (CP194)

C[C@]12CCC(=O)C[C@@H]1CC[C@@H]1[C@@H]2CC[C@]2(C)C=CC[C@@H]12
inactive: activity, negative = inhibition [1, 2] -20.9% | activity, negative = inhibition [1, 3] -5.73% | Potency (3D7) | Potency (AA1029) | Potency (AS120) | Potency (ATS189) | Potency (ATS95) | Potency (C2A) | Potency (CP185) | Potency (CP191) | Potency (CP192) | Potency (CP194)

CCN(CC)CCOC(=O)c1cccnc1
inactive: activity, negative = inhibition [1, 2] -11.6% | activity, negative = inhibition [1, 3] -3.84% | Potency (3D7) | Potency (7G8) | Potency (AA1029) | Potency (AS120) | Potency (ATS189) | Potency (C2A) | Potency (CP185) | Potency (CP192) | Potency (CP194)

Nc1ncnc2c1ncn2[C@H]1CC[C@@H](CO)O1
inactive: activity, negative = inhibition [1, 2] 5.25% | activity, negative = inhibition [1, 3] 9.47% | Potency (3D7) | Potency (7G8) | Potency (AA1029) | Potency (AS120) | Potency (ATS189) | Potency (ATS95) | Potency (C2A) | Potency (CP185) | Potency (CP191) | Potency (CP192) | Potency (CP194)

CS(=O)(=O)OCC(O)C(O)COS(C)(=O)=O (stereo not given)
inactive: activity, negative = inhibition [1, 2] -4.77% | activity, negative = inhibition [1, 3] -5.43% | Potency (3D7) | Potency (7G8) | Potency (AA1029) | Potency (AS120) | Potency (ATS189) | Potency (ATS95) | Potency (C2A) | Potency (CP185) | Potency (CP191) | Potency (CP192) | Potency (CP194)

Cc1ccc(S(=O)(=O)O)cc1C
inactive: activity, negative = inhibition [1, 2] 8.18% | activity, negative = inhibition [1, 3] 4.98% | Potency (3D7) | Potency (7G8) | Potency (AA1029) | Potency (AS120) | Potency (ATS189) | Potency (C2A) | Potency (CP185) | Potency (CP191) | Potency (CP192) | Potency (CP194)

c1ccc2c(c1)OCC(CN1CCCCC1)O2 (stereo not given)
inactive: activity, negative = inhibition [1, 2] 4.84% | activity, negative = inhibition [1, 3] 0.843% | Potency (3D7) | Potency (7G8) | Potency (AA1029) | Potency (AS120) | Potency (ATS189) | Potency (ATS95) | Potency (C2A) | Potency (CP185) | Potency (CP191) | Potency (CP192) | Potency (CP194)

CCC(C)[C@@H](N)C(=O)O (stereo not given in full)
inactive: activity, negative = inhibition [1, 2] 11.4% | activity, negative = inhibition [1, 3] 24.4% | Potency (3D7) | Potency (7G8) | Potency (AA1029) | Potency (AS120) | Potency (ATS189) | Potency (ATS95) | Potency (C2A) | Potency (CP185) | Potency (CP191) | Potency (CP192) | Potency (CP194)

N#Cc1ccc2c(c1)N(CCCN1CCC(O)CC1)c1ccccc1S2
active: Potency (7G8) 12.6 µM | Potency (AA1029) 11.2 µM
inactive: activity, negative = inhibition [1, 2] -11.2% | activity, negative = inhibition [1, 3] -26.8% | Potency (3D7) | Potency (C2A) | Potency (CP192)

COc1ccc(/C=N/NC(=O)c2ccncc2)c(C(=O)O)c1OC
inactive: activity, negative = inhibition [1, 2] 15.9% | activity, negative = inhibition [1, 3] -6.37% | Potency (3D7) | Potency (7G8) | Potency (AA1029) | Potency (AS120) | Potency (ATS189) | Potency (ATS95) | Potency (C2A) | Potency (CP185) | Potency (CP191) | Potency (CP192) | Potency (CP194)

C/C=C/C=C/C(=O)O
inactive: activity, negative = inhibition [1, 2] -0.87% | activity, negative = inhibition [1, 3] -21% | Potency (3D7) | Potency (7G8) | Potency (AA1029) | Potency (AS120) | Potency (ATS189) | Potency (C2A) | Potency (CP185) | Potency (CP191) | Potency (CP192)

CCCOc1cc(N)ccc1C(=O)OCCN(CC)CC
inactive: activity, negative = inhibition ([1]; at 12.8 µM (top of the series), parasite line A) -3.32% | activity, negative = inhibition ([1]; at 12.8 µM (top of the series), parasite line B) 4.44% | Potency (3D7) | Potency (7G8) | Potency (AA1029) | Potency (AS120) | Potency (ATS189) | Potency (ATS95) | Potency (C2A) | Potency (CP185) | Potency (CP191) | Potency (CP192) | Potency (CP194)

CN(C)c1ccc(C(=C2C=CC(=[N+](C)C)C=C2)c2c(O)c(S(=O)(=O)[O-])cc3cc(S(=O)(=O)O)ccc23)cc1
inactive: activity, negative = inhibition [1, 2] -15.9% | activity, negative = inhibition [1, 3] -17.8% | Potency (3D7) | Potency (AA1029) | Potency (AS120) | Potency (ATS189) | Potency (ATS95) | Potency (C2A) | Potency (CP185) | Potency (CP191) | Potency (CP192) | Potency (CP194)

CCCCCCCCCCCCCCCCCCCCCC(=O)Nc1ccn([C@@H]2O[C@H](CO)[C@@H](O)[C@@H]2O)c(=O)n1
inactive: activity, negative = inhibition [1, 2] 4.02% | activity, negative = inhibition [1, 3] 6.88% | Potency (3D7) | Potency (7G8) | Potency (AA1029) | Potency (AS120) | Potency (ATS189) | Potency (ATS95) | Potency (C2A) | Potency (CP185) | Potency (CP191) | Potency (CP192) | Potency (CP194)

CCCCC(CC)COS(=O)(=O)O (stereo not given)
inactive: activity, negative = inhibition [1, 2] 12.8% | activity, negative = inhibition [1, 3] 12.3% | Potency (3D7) | Potency (7G8) | Potency (AA1029) | Potency (AS120) | Potency (ATS189) | Potency (ATS95) | Potency (C2A) | Potency (CP185) | Potency (CP191) | Potency (CP192) | Potency (CP194)

CCC(=O)c1ccc2c(c1)N(CCCN1CCN(CCO)CC1)c1ccccc1S2
active: Potency ([1]; parasite line A) 10 µM | Potency ([1]; parasite line B) 11.2 µM | Potency (3D7) 10 µM | Potency (7G8) 11.2 µM | Potency (AA1029) 12.6 µM | Potency (AS120) 12.6 µM | Potency (ATS189) 12.6 µM | Potency (CP191) 5.62 µM
